# “And” between values parts separate entries of the source, which are not always exact repeats. Equal values may be shown once. About 2,000 (36%) of roughly 5,500 compounds were called active. Another 18% or so got no clear call; they are omitted. The list shows a part of the results. Unmarked numbers belong to inactive results. No stated cut-off is given here; in the data, active means normalized growth mostly below about 0.91 (no sharp cut-off); inconclusive means no clear call, values can overlap the other calls; inactive means mostly above about 0.92.
# Assay: chemical genetic growth profiling, strain panel (AID 1159580);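 further: tested at 20 µM; growth read once vehicle control cultures reached saturation at 30 °C; 1 = growth at the plate median or of vehicle wells; lower values mean less growth of the strain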
# Details: growth OD
# [1] = S. cerevisiae deletion strains, locus YMR307W, strain GAS1, hits give low values
compound,measurement,setting,value
C=C(C)[C@@H]1[C@H]2OC(=O)[C@@H]1[C@]1(O)C[C@H]3O[C@]34C(=O)O[C@H]2[C@]14C,normalized growth,"S. cerevisiae deletion strains, locus YAL013W, strain DEP1, hits give low values",0.985
same,normalized growth,"S. cerevisiae deletion strains, locus YBR021W, strain FUR4, hits give low values",1.01
same,normalized growth,"S. cerevisiae deletion strains, locus YBR229C, strain ROT2, hits give low values",0.947
same,normalized growth,"S. cerevisiae deletion strains, locus YCL029C, strain bik1, hits give low values",0.997
same,normalized growth,"S. cerevisiae deletion strains, locus YDL035C, strain GPR1, hits give low values",0.987
same,normalized growth,"S. cerevisiae deletion strains, locus YDL074C, strain BRE1, hits give low values",1.02
same,normalized growth,"S. cerevisiae deletion strains, locus YDL101C, strain DUN1, hits give low values",0.98
same,normalized growth,"S. cerevisiae deletion strains, locus YDL134C, strain PPH21, hits give low values",0.988
same,normalized growth,"S. cerevisiae deletion strains, locus YDL185W, strain tfp1, hits give low values",1
same,normalized growth,"S. cerevisiae deletion strains, locus YDL192W, strain arf1, hits give low values",0.99
same,normalized growth,"S. cerevisiae deletion strains, locus YDR101C, strain arx1, hits give low values",1
same,normalized growth,"S. cerevisiae deletion strains, locus YDR150W, strain NUM1, hits give low values",0.971
same,normalized growth,"S. cerevisiae deletion strains, locus YDR162C, strain NBP2, hits give low values",0.987
same,normalized growth,"S. cerevisiae deletion strains, locus YDR318W, strain mcm21, hits give low values",1.01
same,normalized growth,"S. cerevisiae deletion strains, locus YDR388W, hits give low values",1.01
same,normalized growth,"S. cerevisiae deletion strains, locus YDR502C, strain sam2, hits give low values",0.994
same,normalized growth,"S. cerevisiae deletion strains, locus YEL061C, strain CIN8, hits give low values",0.987
same,normalized growth,"S. cerevisiae deletion strains, locus YER110C, hits give low values",0.973
same,normalized growth,"S. cerevisiae deletion strains, locus YER155C, strain BEM2, hits give low values",0.999
same,normalized growth,"S. cerevisiae deletion strains, locus YER167W, strain BCK2, hits give low values",1
same,normalized growth,"S. cerevisiae deletion strains, locus YGL078C, strain dbp3, hits give low values",0.994
same,normalized growth,"S. cerevisiae deletion strains, locus YGL086W, strain mad1, hits give low values",0.99
same,normalized growth,"S. cerevisiae deletion strains, locus YGL248W, strain PDE1, hits give low values",0.98
same,normalized growth,"S. cerevisiae deletion strains, locus YGR078C, strain PAC10, hits give low values",1.01
same,normalized growth,"S. cerevisiae deletion strains, locus YGR135W, strain pre9, hits give low values",1
same,normalized growth,"S. cerevisiae deletion strains, locus YGR229C, strain SMI1, hits give low values",1.01
same,normalized growth,"S. cerevisiae deletion strains, locus YGR252W, strain gcn5, hits give low values",0.95
same,normalized growth,"S. cerevisiae deletion strains, locus YHR030C, strain SLT2, hits give low values",0.996 and 1.03
same,normalized growth,"S. cerevisiae deletion strains, locus YHR079C, strain IRE1 (second series), hits give low values",1
same,normalized growth,"S. cerevisiae deletion strains, locus YHR079C, strain IRE1, hits give low values",0.993
same,normalized growth,"S. cerevisiae deletion strains, locus YHR094C, strain hxt1, hits give low values",0.996
same,normalized growth,"S. cerevisiae deletion strains, locus YHR129C, strain ARP1, hits give low values",1
same,normalized growth,"S. cerevisiae deletion strains, locus YHR200W, strain rpn10, hits give low values",1
same,normalized growth,"S. cerevisiae deletion strains, locus YIL066C, strain RNR3, hits give low values",0.97
same,normalized growth,"S. cerevisiae deletion strains, locus YIL073C, strain SPO22, hits give low values",0.982
same,normalized growth,"S. cerevisiae deletion strains, locus YIL125W, strain kgd1, hits give low values",0.99
same,normalized growth,"S. cerevisiae deletion strains, locus YIR030C, strain dcg1, hits give low values",0.99
same,normalized growth,"S. cerevisiae deletion strains, locus YJL095W, strain BCK1, hits give low values",1.02 and 0.989
same,normalized growth,"S. cerevisiae deletion strains, locus YJL134W, strain LCB3, hits give low values",0.984
same,normalized growth,"S. cerevisiae deletion strains, locus YJL168C, strain set2, hits give low values",1
same,normalized growth,"S. cerevisiae deletion strains, locus YJL187C, strain SWE1 (second series), hits give low values",0.986
same,normalized growth,"S. cerevisiae deletion strains, locus YJR043C, strain POL32, hits give low values",1.02
same,normalized growth,"S. cerevisiae deletion strains, locus YJR066W, strain TOR1, hits give low values",0.962
same,normalized growth,"S. cerevisiae deletion strains, locus YJR075W, strain HOC1, hits give low values",1
same,normalized growth,"S. cerevisiae deletion strains, locus YKL009W, strain mrt4, hits give low values",0.96
same,normalized growth,"S. cerevisiae deletion strains, locus YKL068W, hits give low values",0.997
same,normalized growth,"S. cerevisiae deletion strains, locus YKL085W, strain MDH1 (second series), hits give low values",0.996
same,normalized growth,"S. cerevisiae deletion strains, locus YKL085W, strain MDH1, hits give low values",0.996
same,normalized growth,"S. cerevisiae deletion strains, locus YKL190W, strain CNB1, hits give low values",1
same,normalized growth,"S. cerevisiae deletion strains, locus YKR001C, strain vps1, hits give low values",1.01
same,normalized growth,"S. cerevisiae deletion strains, locus YLR039C, strain RIC1, hits give low values",0.972
same,normalized growth,"S. cerevisiae deletion strains, locus YLR058C, strain SHM2, hits give low values",0.964
same,normalized growth,"S. cerevisiae deletion strains, locus YLR102C, strain apc9, hits give low values",1
same,normalized growth,"S. cerevisiae deletion strains, locus YLR113W, strain HOG1, hits give low values",0.982
same,normalized growth,"S. cerevisiae deletion strains, locus YLR262C, strain YPT6, hits give low values",0.93
same,normalized growth,"S. cerevisiae deletion strains, locus YLR268W, strain sec22, hits give low values",1.07
same,normalized growth,"S. cerevisiae deletion strains, locus YLR330W, strain CHS5, hits give low values",0.983
same,normalized growth,"S. cerevisiae deletion strains, locus YLR342W, strain FKS1 (second series), hits give low values",1.01
same,normalized growth,"S. cerevisiae deletion strains, locus YLR371W, strain rom2, hits give low values",0.988
same,normalized growth,"S. cerevisiae deletion strains, locus YLR418C, strain cdc73, hits give low values",0.998
same,normalized growth,"S. cerevisiae deletion strains, locus YML016C, strain PPZ1, hits give low values",0.982
same,normalized growth,"S. cerevisiae deletion strains, locus YML032C, strain rad52, hits give low values",1.02
same,normalized growth,"S. cerevisiae deletion strains, locus YML124C, strain tub3, hits give low values",0.992
same,normalized growth,"S. cerevisiae deletion strains, locus YMR078C, strain ctf18, hits give low values",1
same,normalized growth,"S. cerevisiae deletion strains, locus YMR223W, strain ubp8, hits give low values",0.983
same,normalized growth,"S. cerevisiae deletion strains, locus YMR263W, strain SAP30, hits give low values",1.01
same,normalized growth,[1],0.987
same,normalized growth,"S. cerevisiae deletion strains, locus YNL067W, strain RPL9B, hits give low values",1.02
same,normalized growth,"S. cerevisiae deletion strains, locus YNL128W, strain TEP1, hits give low values",0.976
same,normalized growth,"S. cerevisiae deletion strains, locus YNL153C, strain GIM3, hits give low values",0.998
same,normalized growth,"S. cerevisiae deletion strains, locus YNL183C, strain NPR1, hits give low values",0.954
same,normalized growth,"S. cerevisiae deletion strains, locus YNL233W, strain BNI4, hits give low values",1
same,normalized growth,"S. cerevisiae deletion strains, locus YNL250W, strain rad50, hits give low values",0.975
same,normalized growth,"S. cerevisiae deletion strains, locus YNL271C, strain bni1, hits give low values",1.01
same,normalized growth,"S. cerevisiae deletion strains, locus YNL298W, strain CLA4, hits give low values",0.999
same,normalized growth,"S. cerevisiae deletion strains, locus YNL307C, strain MCK1, hits give low values",0.987
same,normalized growth,"S. cerevisiae deletion strains, locus YNL322C, strain KRE1, hits give low values",0.994
same,normalized growth,"S. cerevisiae deletion strains, locus YNR052C, strain pop2, hits give low values",1
same,normalized growth,"S. cerevisiae deletion strains, locus YOL006C, strain TOP1, hits give low values",1.03
same,normalized growth,"S. cerevisiae deletion strains, locus YOL012C, strain htz1",0.801
same,normalized growth,"S. cerevisiae deletion strains, locus YOL147C, strain pex11, hits give low values",0.991
same,normalized growth,"S. cerevisiae deletion strains, locus YOR061W, strain CKA2, hits give low values",0.976
same,normalized growth,"S. cerevisiae deletion strains, locus YOR069W, strain VPS5, hits give low values",0.98
same,normalized growth,"S. cerevisiae deletion strains, locus YOR136W, strain idh2, hits give low values",0.986
same,normalized growth,"S. cerevisiae deletion strains, locus YOR144C, strain elg1, hits give low values",0.997
same,normalized growth,"S. cerevisiae deletion strains, locus YOR184W, strain ser1, hits give low values",0.985
same,normalized growth,"S. cerevisiae deletion strains, locus YOR231W, strain MKK1, hits give low values",1.02
same,normalized growth,"S. cerevisiae deletion strains, locus YOR316C, strain cot1, hits give low values",0.995
same,normalized growth,"S. cerevisiae deletion strains, locus YPL055C, strain LGE1, hits give low values",0.978
same,normalized growth,"S. cerevisiae deletion strains, locus YPL241C, strain CIN2, hits give low values",0.994
same,normalized growth,"S. cerevisiae deletion strains, locus YPL256C, strain CLN2, hits give low values",1.05
same,normalized growth,"S. cerevisiae deletion strains, locus YPR119W, strain clb2, hits give low values",0.991
same,normalized growth,"S. cerevisiae deletion strains, locus YPR141C, strain kar3, hits give low values",0.981
same,normalized growth,"S. cerevisiae deletion strains, locus YPR163C, strain tif3, hits give low values",1
same,normalized growth,"S. cerevisiae deletion strains, locus YPR167C, strain met16, hits give low values",1
same,normalized growth,"S. cerevisiae deletion strains, strain wtn01, hits give low values",1.02
same,normalized growth,"S. cerevisiae strains, strain wild type, hits give low values",0.981
CC(C)(O)C1C2OC(=O)C1C1(O)CC3OC34C(=O)OC2C14C (stereo not given) (tested in a mixture with another compound),normalized growth,"S. cerevisiae deletion strains, locus YAL040C, strain CLN3, hits give low values",0.454 (active)
same,normalized growth,"S. cerevisiae deletion strains, locus YCL061C, strain MRC1 (second series), hits give low values",1.01
same,normalized growth,"S. cerevisiae deletion strains, locus YDR363W, strain ESC2, hits give low values",0.969
same,normalized growth,[1],0.983
same,normalized growth,"S. cerevisiae deletion strains, locus YNL175C, strain NOP13, hits give low values",0.537 (active)
same,normalized growth,"S. cerevisiae deletion strains, locus YNL197C, strain WHI3, hits give low values",1
same,normalized growth,"S. cerevisiae deletion strains, locus YNL224C, strain SQS1, hits give low values",1
same,normalized growth,"S. cerevisiae deletion strains, locus YOR083W, strain WHI5 (second series), hits give low values",0.502 (active)
